Lmaj promast = inhibitors of Leishmania major promastigote growth | inhibition, % at 10 µM | Leishmania major promastigotes, resazurin fluorescence viability | 200,000 compounds, 9% hits; in the data active = inhibition above about 50%;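 also: promastigotes grown with compound for 44 hours at 28 °C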
CHOP inh = CHOP inhibition in unfolded protein response | AID 2732 | inhibition, % at 10 µM | CHO-K1 CHOP-promoter luciferase, tunicamycin-induced, 15-18 h | 220,000 compounds, 3.8% hits;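 active = compounds that reduced the stress-induced luciferase reporter signal by more than about 70% of percent inhibition, limit read from the data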
RAM inhibit = inhibitors of the yeast RAM network; inhibition, % at 50 µM; 190,000 compounds, 1.8% hits; S. cerevisiae dse1pr::URA3 reporter, 5-FOA growth OD615, 2 d; analog-sensitive cbk1-as2 kinase mutant strain;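 active = inhibition above a set limit, 3 SD over mean compound inhibition, cut at about 8.4% in these data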;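 also: inhibition rescues growth on 5-FOA so higher OD means more RAM inhibition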
WT yeast gro inh = growth inhibition of WT yeast, mitochondrial fusion screen; mitochondrial fusion phenotypic screen, WT strain; inhibition, % at 10 µM; 190,000 compounds, 2.1% hits; AID 1362; in the data active = inhibition above about 58%; tested in S. cerevisiae
CHOP inh conf = confirmation of CHOP induction inhibitors; shares compounds with CHOP inh; CHO-CHOP promoter luciferase reporter, tunicamycin-induced, luminescence; inhibition, % at 10 µM; 2,100 compounds, 45% hits; AID 504437;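 active = mean of three repeat readings of reporter signal inhibition above a set limit, cut at about 70% in these data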
Large screens that a line does not name were inactive (follow-up assays come after a bar, where shown). Rows were chosen to be rich in hits. Some 13% of all compounds tested hit in one or more screens of this group.

CCn1nc(NC(=O)Cc2ccc(OC)cc2)c2cc3cc(C)ccc3nc21	none (no result: Lmaj promast, RAM inhibit, WT yeast gro inh)
Cc1ccccc1CS(=O)(=O)c1nnc([C@H](CC(C)C)NC(=O)OC(C)(C)C)o1	CHOP inh 107.5, WT yeast gro inh 75.1 | CHOP inh conf 122.8
O=[N+]([O-])c1cccnc1N1CCC(c2cc(-c3cccc(C(F)(F)F)c3)n[nH]2)CC1	CHOP inh 103.0, WT yeast gro inh 77.7 | CHOP inh conf inactive
Cc1cc2cc3c(cc2nc1SCC(=O)OC(C)C)OCCO3	none
CCc1ccc(OCC(=O)NC(NC(=S)Nc2ccc(Cl)cc2)C(Cl)(Cl)Cl)cc1 (stereo unspecified)	Lmaj promast 61, CHOP inh 102, RAM inhibit 9.5 | CHOP inh conf 70
